# The source made the active and inactive calls.
# Tests used:
# Albumin (Bos taurus) = Albumin (Bos taurus) (UniProt P02769); assay: bovine serum albumin binders on microarray, profiling panel, artefact control for SMM control protein annotation, biochemical, small-molecule microarray, Alexa647 label, 635/667 nm fluorescence (AID 1118); settings: BSA-A647 binding, fluorescence 635 nm, higher = more signal;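 note: score merges 667 nm emission intensity and signal-to-noise per printed compound spot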
# Chain of Albumin (Bos taurus) (P02769 whole entry, looked up): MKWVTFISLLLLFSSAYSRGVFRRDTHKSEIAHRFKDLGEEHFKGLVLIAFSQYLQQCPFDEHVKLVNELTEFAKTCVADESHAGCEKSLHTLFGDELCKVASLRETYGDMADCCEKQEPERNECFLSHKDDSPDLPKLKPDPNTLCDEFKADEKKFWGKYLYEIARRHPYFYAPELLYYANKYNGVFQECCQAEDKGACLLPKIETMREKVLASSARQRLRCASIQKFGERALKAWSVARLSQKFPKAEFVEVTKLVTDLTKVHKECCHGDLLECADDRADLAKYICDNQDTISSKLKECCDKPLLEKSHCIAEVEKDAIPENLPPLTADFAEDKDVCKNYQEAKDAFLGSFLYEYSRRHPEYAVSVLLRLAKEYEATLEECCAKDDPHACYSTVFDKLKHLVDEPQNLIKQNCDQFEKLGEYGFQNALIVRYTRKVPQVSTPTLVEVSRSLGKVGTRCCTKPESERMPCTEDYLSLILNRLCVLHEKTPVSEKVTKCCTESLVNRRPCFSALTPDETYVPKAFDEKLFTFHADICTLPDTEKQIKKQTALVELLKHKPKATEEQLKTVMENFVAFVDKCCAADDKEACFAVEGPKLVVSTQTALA
# [1] = small-molecule microarray binders of probe aXIP, primary screen, biochemical, NeuroSMM set, 635/667 nm fluorescence (AID 1119); settings: higher = more signal, called active from +8 up or from −8 down;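 note: probe is the protein aXip251-270 applied at 1 µg/mL to compound-printed slides; binding of probe to printed compounds measured as 667 nm fluorescence plus signal to noise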
# [2] = small-molecule binders of probe aNOTCH3, primary screen, biochemical, small-molecule microarray, 635/667 nm fluorescence (AID 1120); settings: higher = more signal;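 note: probe is a biotin-tagged antibody raised against NOTCH3 rather than NOTCH3 protein; score merges spot fluorescence near 667 nm with spot signal to noise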
# [3] = small-molecule binders of probe aNOTCH2, primary screen, biochemical, small-molecule microarray, 635/667 nm fluorescence (AID 1121); settings: higher = more signal;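 note: score merges feature fluorescence read at 667 nm with its signal to noise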
# [4] = biological target: Carbonic anhydrase 2 (Homo sapiens) (UniProt P00918); assay: CAII small-molecule binders, profiling panel, biochemical, small-molecule microarray, Alexa647-labelled CAII (AID 1122); settings: CAII-A647 binding fluorescence, higher = more signal
# [5] = COS7 lysate on small-molecule microarray, probe aHis, 635 nm (AID 1123); settings: COS7 cell lysate, fluorescence, higher = more signal;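 note: z-score combines 667nm fluorescence intensity with signal-to-noise per printed compound spot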
# [6] = compound binding in COS7 lysate, probe aLAP1, primary screen, cell lysate, small-molecule microarray (AID 1124); settings: probe aLAP1, fluorescence, higher = more signal;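 note: lysate comes from COS7 cells expressing LAP1 and is applied at 0.3 µg/mL; score merges spot fluorescence near 667 nm with signal-to-noise over triplicate slides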
# Sam68 (KHDRBS1) = assay: Sam68 small-molecule binders, primary screen, biochemical, small-molecule microarray, 635 nm fluorescence (AID 1125); settings: small-molecule microarray binding, higher = more signal;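 note: score merges 667 nm channel intensity with signal to noise over triplicate slides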
# [7] = system: Chordin-like protein 2 (CHRDL2); assay: CHRDL2 small-molecule binders, primary screen, biochemical, small-molecule microarray, 635 nm fluorescence (AID 1126); settings: small-molecule microarray binding, fluorescence 635 nm; higher = more signal;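 note: printed compound slides probed with Chrdl2 protein at 4 µg/mL for 1 h at 4 C; score merges 667 nm emission intensity with signal to noise over three replicate slides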
# [8] = biological target: Concanavalin-A (Canavalia ensiformis) (UniProt P02866); assay: ConA small-molecule binders, primary screen, artefact control for SMM control protein annotation, biochemical, small-molecule microarray, Alexa647 label, 635 nm (AID 1127); settings: ConA-A647 binding fluorescence, higher = more signal;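 note: z combines 667 nm emission intensity with signal-to-noise across three replicate slides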
# Chain of Concanavalin-A (Canavalia ensiformis) (P02866 whole entry, looked up): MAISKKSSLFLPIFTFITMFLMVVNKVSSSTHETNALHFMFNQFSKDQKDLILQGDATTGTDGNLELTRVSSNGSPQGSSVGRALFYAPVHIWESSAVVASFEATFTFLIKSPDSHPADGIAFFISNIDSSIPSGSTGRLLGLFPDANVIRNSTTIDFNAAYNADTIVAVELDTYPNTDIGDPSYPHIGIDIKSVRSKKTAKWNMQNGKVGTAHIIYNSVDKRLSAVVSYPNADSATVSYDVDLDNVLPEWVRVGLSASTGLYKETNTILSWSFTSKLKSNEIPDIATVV
# [9] = anti-His antibody binders, primary screen, artefact control for SMM control protein annotation, biochemical, small-molecule microarray, 635 nm fluorescence (AID 1128); settings: anti-His Alexa647 antibody binding, higher = more signal;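 note: score merges feature fluorescence with signal-to-noise for each printed compound spot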
# [10] = system: Human papillomavirus type 1a E7 protein (residues 1-88); assay: HPV1a E7 small-molecule binders, primary screen, biochemical, small-molecule microarray, residues 1-88, 635 nm (AID 1129); settings: small-molecule microarray binding, fluorescence 635 nm; higher = more signal
# [11] = biological target: Focal adhesion kinase 1 (Homo sapiens) (UniProt Q05397); assay: small-molecule microarray binders of FAK, primary screen, biochemical, 635/667 nm fluorescence, BSA, DTT (AID 1130); settings: PTK2 binding, 635 nm fluorescence, higher = more signal;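 note: composite of spot emission at 667 nm and signal to noise over triplicate slides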
# Chain of Focal adhesion kinase 1 (Homo sapiens) (Q05397 whole entry, looked up): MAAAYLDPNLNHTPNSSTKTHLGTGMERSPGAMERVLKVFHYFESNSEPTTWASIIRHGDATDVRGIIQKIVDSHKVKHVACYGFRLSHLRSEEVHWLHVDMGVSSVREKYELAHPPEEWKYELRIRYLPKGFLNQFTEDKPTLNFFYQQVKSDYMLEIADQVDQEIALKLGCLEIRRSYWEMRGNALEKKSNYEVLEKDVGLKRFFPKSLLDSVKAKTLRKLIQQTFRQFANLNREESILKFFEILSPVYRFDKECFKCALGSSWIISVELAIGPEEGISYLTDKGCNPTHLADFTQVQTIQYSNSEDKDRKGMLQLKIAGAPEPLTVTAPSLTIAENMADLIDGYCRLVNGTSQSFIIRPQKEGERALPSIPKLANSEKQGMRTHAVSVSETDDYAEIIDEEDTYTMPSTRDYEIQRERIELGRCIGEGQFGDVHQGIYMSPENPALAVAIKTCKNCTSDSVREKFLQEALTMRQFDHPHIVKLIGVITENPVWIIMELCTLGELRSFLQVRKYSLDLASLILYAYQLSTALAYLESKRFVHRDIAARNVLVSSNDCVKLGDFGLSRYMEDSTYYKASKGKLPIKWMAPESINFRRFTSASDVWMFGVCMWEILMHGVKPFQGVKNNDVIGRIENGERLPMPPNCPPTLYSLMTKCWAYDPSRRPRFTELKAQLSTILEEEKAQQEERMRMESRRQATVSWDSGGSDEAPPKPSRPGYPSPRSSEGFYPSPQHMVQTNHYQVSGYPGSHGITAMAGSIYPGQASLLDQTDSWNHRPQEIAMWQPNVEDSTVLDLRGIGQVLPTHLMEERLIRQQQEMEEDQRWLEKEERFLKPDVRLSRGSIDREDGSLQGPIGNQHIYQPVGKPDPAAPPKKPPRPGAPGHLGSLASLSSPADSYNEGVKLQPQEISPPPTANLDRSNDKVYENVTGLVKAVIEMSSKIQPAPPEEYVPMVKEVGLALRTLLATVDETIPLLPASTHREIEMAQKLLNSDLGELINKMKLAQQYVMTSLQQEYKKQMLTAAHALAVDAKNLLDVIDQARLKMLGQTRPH
# [12] = system: Fibrinogen (Alexa647-labelled); assay: fibrinogen binders on compound microarrays, profiling panel, artefact control for SMM control-protein annotation, biochemical, small-molecule microarray, 635/667 nm fluorescence (AID 1131); settings: fibrinogen-A647 binding fluorescence, higher = more signal;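 note: z-score merges 667 nm fluorescence with per-spot signal-to-noise over triplicate slides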
# [13] = biological target: Follistatin (Homo sapiens) (UniProt P19883); assay: follistatin binders on small-molecule microarrays, primary screen, biochemical, small-molecule microarray, 635/667 nm fluorescence (AID 1132); settings: FST binding, 635 nm fluorescence, higher = more signal
# Chain of Follistatin (Homo sapiens) (P19883 whole entry, looked up): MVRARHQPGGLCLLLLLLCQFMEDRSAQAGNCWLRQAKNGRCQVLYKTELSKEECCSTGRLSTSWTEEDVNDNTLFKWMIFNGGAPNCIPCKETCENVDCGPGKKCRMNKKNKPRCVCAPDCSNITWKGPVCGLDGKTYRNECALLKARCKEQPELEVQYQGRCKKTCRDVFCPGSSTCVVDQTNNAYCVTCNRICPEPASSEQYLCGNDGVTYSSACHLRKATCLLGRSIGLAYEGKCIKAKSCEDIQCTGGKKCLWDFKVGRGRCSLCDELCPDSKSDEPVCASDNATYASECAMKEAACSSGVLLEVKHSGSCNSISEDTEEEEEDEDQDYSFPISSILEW
# [14] = biological target: Fibroblast growth factor 2 (Homo sapiens) (UniProt P09038); assay: FGF2 binders on small-molecule microarrays, primary screen, biochemical, small-molecule microarray, 635/667 nm fluorescence (AID 1133); settings: small-molecule microarray binding, FGF2, fluorescence 635/667; higher = more signal
# Chain of Fibroblast growth factor 2 (Homo sapiens) (P09038 whole entry, looked up): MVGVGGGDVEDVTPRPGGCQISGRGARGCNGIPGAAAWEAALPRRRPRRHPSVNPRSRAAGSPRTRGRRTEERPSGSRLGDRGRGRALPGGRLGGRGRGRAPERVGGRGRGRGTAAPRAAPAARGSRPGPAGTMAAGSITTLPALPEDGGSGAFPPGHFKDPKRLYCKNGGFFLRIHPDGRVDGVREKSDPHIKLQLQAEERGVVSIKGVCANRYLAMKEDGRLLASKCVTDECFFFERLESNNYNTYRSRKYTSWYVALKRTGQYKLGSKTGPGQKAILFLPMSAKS
# [15] = mitochondrial membrane potential change in A549 cells, profiling panel, cell-based, JC-1 fluorescence, basal, 24 h, 100 nL (AID 1138); settings: higher = more signal;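 note: A549 lung adenocarcinoma cells under basal conditions with no added stimulus; test concentration not given here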
# Lefty1 = Lefty1 binders on small-molecule microarrays, primary screen, biochemical, small-molecule microarray, 635/667 nm fluorescence (AID 1139); settings: small-molecule microarray binding, fluorescence 635/667; higher = more signal
# [16] = system: wheat germ agglutinin (Triticum aestivum), Alexa647-labelled; assay: wheat germ agglutinin binders on compound microarrays, profiling panel, artefact control for SMM control-protein annotation, biochemical, small-molecule microarray, 635/667 nm fluorescence (AID 1140); settings: WGA-A647 binding, 635 nm fluorescence, higher = more signal;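 note: score merges 667 nm feature emission with signal to noise over triplicate slides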
# [17] = biological target: Luciferin 4-monooxygenase (Photinus pyralis) (UniProt P08659); assay: firefly luciferase enzyme inhibitors, primary screen, biochemical, luminescence, purified enzyme, 2006 set (AID 1141); settings: SteadyGlo luminescence, 30 min, higher = more signal, called active from +8 up or from −8 down;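 note: cell-free assay with purified firefly luciferase at 100 ng per well in PBS; test concentration not given here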
# Chain of Luciferin 4-monooxygenase (Photinus pyralis) (P08659 whole entry, looked up): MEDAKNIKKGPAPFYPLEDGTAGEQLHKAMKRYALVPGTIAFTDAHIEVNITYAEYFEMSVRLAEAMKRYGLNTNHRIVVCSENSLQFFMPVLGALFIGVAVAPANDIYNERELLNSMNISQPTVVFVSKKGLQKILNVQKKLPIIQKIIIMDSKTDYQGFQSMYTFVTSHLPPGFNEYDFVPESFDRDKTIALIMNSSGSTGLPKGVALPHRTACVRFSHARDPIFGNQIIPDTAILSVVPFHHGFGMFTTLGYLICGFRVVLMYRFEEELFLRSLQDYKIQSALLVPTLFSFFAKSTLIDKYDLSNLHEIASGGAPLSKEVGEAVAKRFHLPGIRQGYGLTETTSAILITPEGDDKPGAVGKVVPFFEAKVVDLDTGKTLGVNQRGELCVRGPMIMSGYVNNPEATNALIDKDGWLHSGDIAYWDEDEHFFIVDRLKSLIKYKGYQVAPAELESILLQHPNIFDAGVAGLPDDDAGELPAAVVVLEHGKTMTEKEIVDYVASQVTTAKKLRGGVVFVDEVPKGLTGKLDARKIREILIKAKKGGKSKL
SMILES,composite z-score (Albumin (Bos taurus)),composite Z-score [1],composite z-score [2],composite z-score [3],composite z-score [4],composite z-score [5],composite z-score [6],composite z-score (Sam68 (KHDRBS1)),composite z-score [7],composite z-score [8],composite z-score [9],composite z-score [10],composite z-score [11],composite z-score [12],composite z-score [13],composite z-score [14],z-score [15],composite z-score (Lefty1),composite z-score [16],z-score [17]
NC(=O)NCC#Cc1ccc2c(c1)[C@]1(C(=O)N2)[C@H](C(=O)Nc2nc3ccccc3s2)[C@H]2C(=O)O[C@H](c3ccccc3)[C@H](c3ccccc3)N2[C@@H]1c1ccc(O)cc1,-0.0229,0.157 (inactive),0.114,0.103,0.0856,-0.482,0.274,0.846,0.402,1.07,-0.198,0.52,0.286,0.629,1.28,0.651,-2.41,0.383,0.696,-1.76 (inactive)
O=C1C[C@]2(c3ccc([N+](=O)[O-])cc3)C(=O)N(Cc3ccccc3)c3cc(CO)ccc3[C@H]2N1CC12CC3CC(CC(C3)C1)C2,-0.729,-0.767 (inactive),-0.356,-0.207,-0.406,0.284,1.66,-1.26,-1.27,-1.73,-1.43,-0.835,-0.536,-1.28,-1.06,-0.653,-0.0834,-1.17,-0.786,-0.271 (inactive)
COC(=O)C[C@H]1O[C@]2(C(=O)N(C)c3ccccc32)[C@@H](C)[C@@H]1[Si](C)(C)c1ccc(C)cc1,0.683,0.397 (inactive),-0.113,-0.117,0.0614,0.311,0.218,1.16,0.0565,0.379,0.522,1.12,0.342,0.343,0.498,0.148,0.557,0.818,0.255,-0.507 (inactive)
C=C(/C(=C/C[C@@H](OC(=O)c1ccncc1)c1ccc(OCCO)cc1)c1cc(C(=O)OC)ccc1OC)C(C)C,0.277,0.443 (inactive),0.157,-0.124,0.269,1.06,-0.017,1.14,-0.0737,0.695,0.217,1.19,-0.4,0.135,0.623,0.417,0.628,0.632,0.592,-0.467 (inactive)
CN1C(=O)C2C=CC(C(O)C3CCCCC3)N(N3CCCCC3)C2C1=O (stereo not given),0.92,1.56 (inactive),0.196,0.0019,0.663,2.48,0.794,1.3,0.0449,0.927,1.18,1.26,0.542,0.957,1.31,0.182,1.25,0.766,0.774,0.49 (inactive)
CCOC(=O)C[C@H]1[C@H](OC(=O)c2ccc(-c3ccccc3)cc2)[C@@H](NC(=O)C2CCCCC2)c2cc(OCCCO)ccc2N1C(=O)c1ccccc1,0.236,-0.6 (inactive),0.172,-0.152,0.0455,0.92,0.0846,0.957,0.372,0.949,0.0672,0.755,0.559,0.845,0.461,0.406,0.0651,0.544,0.207,0.0421 (inactive)
CC(C)(C)OC(=O)CC[C@@]1(C(=O)O)N=C(c2ccc(OCCCO)cc2)O[C@@H]1c1ccccc1CN=[N+]=[N-],0.939,0.242 (inactive),0.1,0.046,0.849,2.23,0.312,0.76,-0.309,1.18,2.7,0.807,0.399,0.85,0.367,-0.279,0.792,-0.816,0.851,-2.19 (inactive)
C=CCN1C(=O)[C@]2(CC=C)N=C(c3ccc(OCCCO)cc3)O[C@@H]2c2ccccc21,0.93,1.66 (inactive),0.193,-0.0648,0.675,1.35,0.053,1.33,0.689,1.14,3.19,1.16,0.496,0.297,1.39,1.56,-0.998,0.768,1.14,-3.31 (inactive)
CCOC(=O)C[C@H]1[C@H](OC(=O)c2ccc(-c3ccccc3)cc2)[C@@H](NC(=O)c2ccc3ccccc3n2)c2cc(OCCCO)ccc2N1C(=O)c1ccccc1,0.58,-0.202 (inactive),0.0916,-0.0613,0.14,0.554,0.0488,1.25,0.423,1.04,1.14,1,0.059,0.702,0.779,0.736,-0.332,0.815,0.262,0.371 (inactive)
COc1cc(OC)c(C(O)C2C=CC3C(=O)N(c4ccccc4)C(=O)C3N2Nc2ccc(C#N)cc2)cc1Br (stereo not given),1.01,1.5 (inactive),0.334,0.401,0.849,2.49,1.41,1.15,0.355,1.04,1.36,1.02,0.707,0.674,1.22,0.217,0.658,-0.129,1.13,0.289 (inactive)
O=C1c2ccccc2[C@](Cc2ccccc2I)(C(=O)NCc2ccccc2)[C@H](c2ccc(CO)cc2)N1C1CCCCC1,0.861,0.534 (inactive),0.16,-0.0997,0.601,1.21,0.576,1.12,0.271,1.23,2.68,1.2,0.699,0.945,1.54,1.93,-0.0853,1.42,1.04,-0.0828 (inactive)
